In PubChem BioAssay (NCI):
Compounds without any hit were thinned out: in the full panel of roughly 83,000, 20% have a hit.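 Assay: single dose, 48 h. Readout: percent growth (0 = no net growth; negative = cell death). Active: <10.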 Active and inactive are the calls of the source.

Tests used:
Experiment in all cases: NCI-60 one-dose screen, 48 h (100 = growth as untreated, 0 = no growth, -100 = all killed)
Details in all cases: 10 µM unless noted
SR leukemia = test system: SR leukemia
RPMI-8226 leukemia = test system: RPMI-8226 leukemia
OVCAR-8 ovarian = test system: OVCAR-8 ovarian
OVCAR-5 ovarian = test system: OVCAR-5 ovarian
OVCAR-4 ovarian = test system: OVCAR-4 ovarian
SK-OV-3 ovarian = test system: SK-OV-3 ovarian
IGROV1 ovarian = test system: IGROV1 ovarian
OVCAR-3 ovarian = test system: OVCAR-3 ovarian
HS 578T breast = test system: HS 578T breast
NCI/ADR-RES ovarian = test system: NCI/ADR-RES ovarian

Measured: growth

c1ccc(-c2nc(Nc3nccnn3)c3ccccc3n2)cc1
inactive: SR leukemia 91.6% | RPMI-8226 leukemia 98.4% | OVCAR-8 ovarian 95.3% | OVCAR-5 ovarian 97.1% | OVCAR-4 ovarian 122% | SK-OV-3 ovarian 115% | IGROV1 ovarian 92.2% | OVCAR-3 ovarian 100% | HS 578T breast 98.8% | NCI/ADR-RES ovarian 98.8%

O=C(Nc1ccccc1)P(=O)(O)c1ccccc1
inactive: SR leukemia 98% | RPMI-8226 leukemia 111% | OVCAR-8 ovarian 92.4% | OVCAR-5 ovarian 92.9% | OVCAR-4 ovarian 105% | SK-OV-3 ovarian 113% | IGROV1 ovarian 121% | OVCAR-3 ovarian 104% | HS 578T breast 107% | NCI/ADR-RES ovarian 99.4%

NS(=O)(=O)c1ccc(-n2ncc3c(N/N=C/c4ccccc4)ncnc32)cc1
inactive: SR leukemia 50.8% | RPMI-8226 leukemia 83.4% | OVCAR-8 ovarian 55.5% | OVCAR-5 ovarian 97.2% | OVCAR-4 ovarian 54.3% | SK-OV-3 ovarian 107% | IGROV1 ovarian 76.5% | OVCAR-3 ovarian 99.9% | HS 578T breast 113% | NCI/ADR-RES ovarian 87.6%

c1ccc(COc2ccc(Nc3ncnc4c3cnn4-c3ccccc3)cc2)cc1
inactive: SR leukemia 91.9% | RPMI-8226 leukemia 96.5% | OVCAR-8 ovarian 113% | OVCAR-5 ovarian 98.9% | OVCAR-4 ovarian 91.3% | SK-OV-3 ovarian 108% | IGROV1 ovarian 100% | OVCAR-3 ovarian 113% | HS 578T breast 109% | NCI/ADR-RES ovarian 107%

COc1ccc2c(c1)[n+](=O)c(C(=O)/C=C/c1cc(OC)c(OC)c(OC)c1)c(C)n2[O-]
inactive: SR leukemia 29.5% | RPMI-8226 leukemia 32.3% | OVCAR-8 ovarian 57.4% | OVCAR-5 ovarian 102% | OVCAR-4 ovarian 72.3% | SK-OV-3 ovarian 82.3% | OVCAR-3 ovarian 102% | HS 578T breast 63.4% | NCI/ADR-RES ovarian 73%
active: IGROV1 ovarian -27.6%

N#Cc1c(-c2ccccc2)cc(-c2ccccc2)n(CCCC(=O)O)c1=O
inactive: SR leukemia 91.8% | RPMI-8226 leukemia 103% | OVCAR-8 ovarian 51.3% | OVCAR-5 ovarian 104% | OVCAR-4 ovarian 102% | SK-OV-3 ovarian 105% | IGROV1 ovarian 99.4% | OVCAR-3 ovarian 112% | HS 578T breast 107% | NCI/ADR-RES ovarian 99.8%

COc1ccc(-c2cc(-c3nnc(SCC(=O)Nc4ccc(C(C)=O)cc4)n3-c3ccccc3)c3ccccc3n2)cc1OC
inactive: SR leukemia 121% | RPMI-8226 leukemia 105% | OVCAR-8 ovarian 104% | OVCAR-5 ovarian 106% | OVCAR-4 ovarian 106% | SK-OV-3 ovarian 81.6% | IGROV1 ovarian 105% | OVCAR-3 ovarian 96.8% | HS 578T breast 108% | NCI/ADR-RES ovarian 104%

Nc1nc(Nc2ccccc2SSc2ccccc2Nc2nc(N)nc(-c3ccc(I)cc3)n2)nc(-c2ccc(I)cc2)n1
inactive: SR leukemia 13.9% | RPMI-8226 leukemia 61.4% | OVCAR-8 ovarian 60.2% | OVCAR-5 ovarian 84.9% | OVCAR-4 ovarian 107% | SK-OV-3 ovarian 116% | IGROV1 ovarian 50.3% | OVCAR-3 ovarian 94.1% | HS 578T breast 89.1% | NCI/ADR-RES ovarian 49.6%

NC(=O)c1cc(Cl)ccc1NC(=O)c1ccccc1-c1ccccc1
active: SR leukemia 5.82% | OVCAR-3 ovarian -30.7%
inactive: RPMI-8226 leukemia 19% | OVCAR-8 ovarian 32% | OVCAR-5 ovarian 54.4% | OVCAR-4 ovarian 48.3% | SK-OV-3 ovarian 33.1% | IGROV1 ovarian 30% | HS 578T breast 33.8% | NCI/ADR-RES ovarian 20.7%

COc1ccc(-c2cnc(SCC(=O)Nc3ccc(-c4nc5ccccc5s4)cc3)n2-c2ccc(OC)cc2)cc1
inactive: SR leukemia 99.5% | RPMI-8226 leukemia 113% | OVCAR-8 ovarian 105% | OVCAR-5 ovarian 99% | OVCAR-4 ovarian 111% | SK-OV-3 ovarian 111% | IGROV1 ovarian 91.5% | OVCAR-3 ovarian 109% | HS 578T breast 105% | NCI/ADR-RES ovarian 107%

CCOC(=O)CCN(c1c(Cl)ssc1=O)C(C)C
active: IGROV1 ovarian -5.46%
inactive: SR leukemia 134% | RPMI-8226 leukemia 105% | OVCAR-8 ovarian 97.2% | OVCAR-5 ovarian 87.2% | OVCAR-4 ovarian 106% | SK-OV-3 ovarian 116% | OVCAR-3 ovarian 128% | HS 578T breast 103% | NCI/ADR-RES ovarian 105%

CC(=O)OCC(=O)[C@@]1(O)CC[C@H]2[C@@H]3CCC4=CC(=O)CC[C@]4(C)[C@@]3(F)[C@@H](O)C[C@@]21C
inactive: SR leukemia 99.8% | RPMI-8226 leukemia 62.5% | OVCAR-8 ovarian 93.8% | OVCAR-5 ovarian 80.2% | OVCAR-4 ovarian 105% | SK-OV-3 ovarian 63.7% | IGROV1 ovarian 116% | OVCAR-3 ovarian 106% | HS 578T breast 112% | NCI/ADR-RES ovarian 89.6%

COc1ccc(NC(=O)c2ccccc2-c2ccccc2)c(C(N)=O)c1
active: SR leukemia 8.17% | OVCAR-3 ovarian -22.4%
inactive: RPMI-8226 leukemia 38.2% | OVCAR-8 ovarian 58.8% | OVCAR-5 ovarian 88.3% | OVCAR-4 ovarian 49.5% | SK-OV-3 ovarian 32.3% | IGROV1 ovarian 52.1% | HS 578T breast 38.9% | NCI/ADR-RES ovarian 26.9%
